Screening results deposited in PubChem BioAssay by Columbia University Molecular Screening Center.
TNFa cytotox – cytotoxicity in TNFa-stimulated HUVEC, primary screen, cytotoxicity control for VCAM1 expression modulator project, imaging, Hoechst nuclei count; AID 848, 2007; hit rate 0.17% among 93,000; cell count reduction, % at 2 µM; HUVEC TNFalpha-stimulated, Hoechst cell count;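 active means cell count reduction exceeding the screen mean by over 5 SD, scaled to untreated wells per plate, cut at about 78% in these data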;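 further: cells counted after 24 h of TNF alpha exposure following the 1 h pretreatment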
E-sel TNF inh – E-selectin induction blockers in HUVEC – imaging, immunofluorescence, high content, primary screen. HUVEC TNFa-induced E-selectin immunofluorescence. inhibition, % at 2 µM. hit rate 0.71% among 120,000. AID 1246, 2008;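 active means inhibition above the batch mean plus 3 SD, and confirmed as a hit on visual image review, cut at about 43% in these data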
IL1B NFkB inh – inhibitors of IL-1B driven NFkB p65 nuclear import, primary screen, imaging, HUVEC, IL-1B stimulus, high-content imaging; HUVEC IL-1B NFkB p65 nuclear translocation imaging; inhibition, % at 2 µM; AID 796, 2007; hit rate 0.43% among 94,000;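 active means inhibition above about 30% together with a positive call from visual inspection of the well image, limit read from the data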;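 further: nuclear over cytoplasmic p65 intensity ratio measured by imaging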
HUVEC tox IL1B – cytotoxicity in IL-1B stimulated HUVEC, primary screen, cytotoxicity control for IL-1B NFkB translocation project, imaging, Hoechst nuclear count, IL-1B stimulus; AID 845, 2007; hit rate 0.41% among 94,000; HUVEC cell count loss; cell count reduction, % at 2 µM;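 active means cell count reduction more than 3 SD above the screen-wide mean, cut at about 70% in these data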
VCAM1 TNFa inh – inhibitors of TNFa-induced VCAM1 expression, primary screen, imaging, HUVEC, TNFa stimulus, immunofluorescence | hit rate 0.48% among 95,000 | HUVEC TNFa-induced VCAM-1 immunofluorescence, high-content imaging | AID 802, 2007 | inhibition, % at 2 µM;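 active means inhibition above the batch mean plus 3 SD, with images confirmed as a hit by eye, cut at about 37% in these data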
IL1B NFkB pot – enhancers of NFkB p65 translocation in HUVEC – imaging, IL-1B stimulus, high-content imaging, primary screen; activation, % at 2 µM; hit rate 0.3% among 94,000; HUVEC IL-1B NFkB p65 nuclear translocation imaging; AID 819, 2007;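 active means activation above 40%, about the mean plus 3 SD, also judged a hit on visual image review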;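 further: percent activation is computed from the nuclear over cytoplasmic p65 intensity ratio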
Numbers stand for hits; - = inactive; . = not tested or not shown. A selection: hits, their analogues and other compounds. The true share with any hit is near 1.7%.

SMILES	TNFa cytotox	E-sel TNF inh	IL1B NFkB inh	HUVEC tox IL1B	VCAM1 TNFa inh	IL1B NFkB pot
COC(=O)Cn1cnc2c1c(=O)n(C)c(=O)n2C	.	100	-	-	-	-
Cc1ccc2nc(/C(C#N)=C\c3ccc(N4CCOCC4)o3)[nH]c2c1	-	-	-	-	-	-
CC1CCc2c(sc3ncn4c(SCC(=O)NCc5ccco5)nnc4c23)C1 (stereo unspecified)	-	-	-	-	-	169
CC(C)(C)NC(=O)NC(=O)COC(=O)CNS(=O)(=O)c1ccc(Br)cc1Cl	.	-	.	.	.	.
CCN1C(=O)C(CC(=O)Nc2ccc(OC)cc2)N(Cc2ccco2)C1=S (stereo unspecified)	.	-	.	.	.	.
O=[N+]([O-])c1nn(-c2ccc3c(c2)OCCO3)n(O)c1=NCc1ccccc1Cl	-	-	-	-	-	92
O=C(Nc1nnc(C2CC2)s1)c1cc(-c2ccccc2)nn1-c1ccccc1	.	97	.	.	.	.
O=C(Nc1ccc2nsnc2c1)c1ccc2c(c1)OCO2	-	100	-	-	-	-
Cc1cc2cc(CCNC(=O)c3ccc(Br)o3)c(=O)[nH]c2cc1C	-	.	-	-	-	-
CC1CCN(c2nc3ccccc3nc2C(C#N)C(=O)OC2CCCCC2)CC1 (stereo unspecified)	-	-	97	92	-	-
Cn1c(=O)c2c(ncn2CC(N)=O)n(C)c1=O	-	-	-	-	-	-
C=CCOc1ccccc1/C=c1\sc2nc(-c3oc4ccccc4c3C)nn2c1=O	-	-	-	-	-	-
COc1cccc(Nc2nc(C)cc(C)c2C#N)c1	-	-	-	-	-	-
O=C(Nc1ccccc1)N1CCC(C(=O)N2CCN(c3ccccc3F)CC2)CC1	.	-	.	.	.	.
COc1ccc(OC)c(NS(=O)(=O)c2ccc(N3CCCC3=O)cc2)c1	-	.	.	.	41	.
O=C1CC(c2ccccc2)CC(O)=C1C=NCc1ccc(Cl)cc1 (stereo unspecified)	-	-	-	-	-	-
C=CCSc1nc2ccccc2n1C(=O)/C=C/c1cc(OC)c(OC)c(OC)c1	-	66	-	-	92	-
Cc1csc(NC(=O)CSc2ncnc3c2cnn3-c2ccccc2Cl)n1	-	-	-	-	-	-
O=C(CCS(=O)(=O)c1ccc(Br)cc1)Nc1ccc2c(c1)OCO2	-	-	.	.	-	.
COc1cccc(CNc2ccc(F)c(Cl)c2)c1	-	100.0	-	-	-	-
COc1ccc(N=C2SCC(=O)N2c2ccc(OC)cc2)cc1	-	87	-	-	-	-
CCN1CCN(C(c2ccc(F)cc2)c2nnnn2Cc2cccs2)CC1 (stereo unspecified)	.	-	.	.	.	.
Cc1cc(SCc2cc(=O)[nH]c3ccccc23)nc2ccccc12	-	64	.	.	-	.
COc1cc(C2/C(=C(/O)c3ccc(OCC(C)C)cc3)C(=O)C(=O)N2CCN(C)C)ccc1O (stereo unspecified)	-	-	-	-	-	41
Cc1ccccc1S(=O)(=O)Nc1nc2ccccc2nc1N1CCOCC1	-	-	-	-	-	-
SMILES	TNFa cytotox	E-sel TNF inh	IL1B NFkB inh	HUVEC tox IL1B	VCAM1 TNFa inh	IL1B NFkB pot
COc1ccc(N=c2oc3ccc(OC)cc3cc2-c2nc3ccccc3[nH]2)cc1	-	-	-	-	50.5	-
N/C(=N\c1nc2c(c(=O)[nH]1)CCC2)Nc1ccccc1	.	-	.	.	.	.
COC(=O)c1ccccc1NC(=O)c1ccc(-c2cccc(Cl)c2)o1	.	44	-	-	.	-
Cc1ccc(C(=O)c2ccccc2C(=O)OCC(=O)Nc2cccc([N+](=O)[O-])c2)cc1	.	-	.	.	.	.
CC1CCCN(c2ccc([N+](=O)[O-])cc2C(=O)c2ccccc2)C1 (stereo unspecified)	.	-	.	.	.	.
N#CC(C#N)=C/C(C#N)=C(/N)N1CCN(c2ccc(Cl)cc2)CC1	-	97	-	-	-	-
Cc1ccc(C2(C)NC(=O)N(CCOc3ccccc3)C2=O)cc1 (stereo unspecified)	-	82	-	-	-	-
Cc1nnc(NC(=O)C2CCCCC2)s1	.	-	.	.	.	.
COc1ccc(C(C)n2c(C)c3c(C)nnc(C)c3c2C)cc1 (stereo unspecified)	-	-	41	-	-	-
CC(=O)N1CCc2cc(Br)cc(S(=O)(=O)NCCCN3CCC(C)CC3)c21	-	-	-	-	-	-
Cn1c(=O)[nH]c(=O)c2c1nc(CN1CCN(Cc3ccccc3)CC1)n2CC(N)=O	.	50	.	.	.	.
O=C(CCCOc1ccc(Cl)cc1)Nc1nncs1	-	-	-	-	-	43
CC1=NN(c2ccccc2)C(=O)C1(C)C	-	-	50.3	-	-	-
CN(C)c1nc(N(C)C)nc(N(C#N)CCOc2ccccc2)n1	-	-	-	-	97	-
Clc1ccc(Sc2cnc3ccccc3n2)cc1	-	-	-	-	-	-
Cn1c(/C=N/c2nc3ccccc3[nH]2)nc2ccccc21	-	-	-	-	-	-
O=C(CSc1nc2ccccc2o1)Nc1cc(C(F)(F)F)ccc1N1CCOCC1	-	-	-	-	-	-
CC(CCc1ccccc1)NC(=O)CCCCCNc1nc(=S)[nH]c2ccccc12 (stereo unspecified)	.	-	.	.	.	.
Cc1ccc(S(=O)(=O)N(C)c2cc(S(=O)(=O)N3CCC(C)CC3)c(C)cc2C)cc1	-	-	-	94	-	-
C=C(Cl)COc1cc(C)cc2oc(=O)cc(CC)c12	-	-	47	-	-	-
O=C(O)c1ccc(CNCc2c(Cl)cccc2Cl)cc1	-	-	-	-	-	-
CC(=O)N1CCc2cc(S(=O)(=O)CCC(=O)Nc3c(C)n(C)n(-c4ccccc4)c3=O)ccc21	-	.	-	-	-	-
O=C(N/N=C/c1ccc(Br)cc1)c1ccccc1-n1cccc1	-	-	-	-	-	-
O=c1cc(CSc2ccccn2)c2ccccc2[nH]1	-	-	-	-	-	-
COc1ccccc1/C=c1\sc2nc(-c3ccccc3OC)nn2c1=O	-	-	-	-	-	52.3
COc1ccc(C(=O)NCc2nnc(SCC(=O)Nc3nc4ccc(C)cc4s3)o2)cc1OC	.	-	.	.	.	.
CC(NCc1ccccc1)C1COc2ccccc2O1 (stereo unspecified)	-	-	-	-	-	49.1
O=C(c1ccc(-c2ccccc2)cc1)N1CCN(C(=O)c2ccco2)CC1	-	.	-	-	-	-
c1ccc(-c2csc(Nc3ccc4c(c3)OCCO4)n2)cc1	-	-	44.1	-	-	-
COc1ccccc1CC1(C)NC(=O)N(CC(=O)N2CC(C)OC(C)C2)C1=O (stereo unspecified)	-	87	-	-	-	-
